Calls of active or inactive are those of the source.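 Rule for the calls, unless noted: active = aptamer binding inhibition above 30%, about 3 SD of noise from non-fluorescent compounds; inactive = inhibition at or below 30%.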

Assay [1] in a line: inhibitors of CD8+ T cell-vesicle binding, pilot screen, LFA-1/ICAM-1 modulator project, MLPCN validation set, flow cytometry (AID 2523;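 active = response below a set limit, under 55% cells CD8-positive and vesicle-bound, and CD8 cells' 90th-percentile brightness under 279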;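 for vesicle binding response: mean PE anti-B7-1 fluorescence of CD8+ cells relative to row control; 100% = QL9-loaded vesicles with DMSO vehicle in the same plate row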). The settings on record: 2C mouse CD8+ T cells, at 7 µM, stronger effect = lower value; double positive events: measured here: CD8+/vesicle+ event percentage.
Assay [2] deals with Integrin beta-1 (Homo sapiens) + Integrin alpha-4 (Homo sapiens) (UniProt P13612+P05556). Kind of assay: inhibition of HUTS-21 binding to VLA-4, pilot screen, VLA-4 allosteric modulator project, U937 cells, HUTS-21 mAb, flow cytometry, validation set (AID 2674;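 active = inhibition above 50%, about 3 SD of the validation set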;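 note: antibody binding induced by the VLA-4 ligand LDV present at three times its Kd; 0% = LDV ligand with antibody and no compound and 100% = antibody without LDV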). To be noted: HUTS-21 LIBS mAb binding, at 6.7 µM, stronger effect = higher value, binding induced by LDV ligand.
Integrin beta-1 (Homo sapiens) + Integrin alpha-4 (Homo sapiens), sequence (P05556 whole entry, looked up): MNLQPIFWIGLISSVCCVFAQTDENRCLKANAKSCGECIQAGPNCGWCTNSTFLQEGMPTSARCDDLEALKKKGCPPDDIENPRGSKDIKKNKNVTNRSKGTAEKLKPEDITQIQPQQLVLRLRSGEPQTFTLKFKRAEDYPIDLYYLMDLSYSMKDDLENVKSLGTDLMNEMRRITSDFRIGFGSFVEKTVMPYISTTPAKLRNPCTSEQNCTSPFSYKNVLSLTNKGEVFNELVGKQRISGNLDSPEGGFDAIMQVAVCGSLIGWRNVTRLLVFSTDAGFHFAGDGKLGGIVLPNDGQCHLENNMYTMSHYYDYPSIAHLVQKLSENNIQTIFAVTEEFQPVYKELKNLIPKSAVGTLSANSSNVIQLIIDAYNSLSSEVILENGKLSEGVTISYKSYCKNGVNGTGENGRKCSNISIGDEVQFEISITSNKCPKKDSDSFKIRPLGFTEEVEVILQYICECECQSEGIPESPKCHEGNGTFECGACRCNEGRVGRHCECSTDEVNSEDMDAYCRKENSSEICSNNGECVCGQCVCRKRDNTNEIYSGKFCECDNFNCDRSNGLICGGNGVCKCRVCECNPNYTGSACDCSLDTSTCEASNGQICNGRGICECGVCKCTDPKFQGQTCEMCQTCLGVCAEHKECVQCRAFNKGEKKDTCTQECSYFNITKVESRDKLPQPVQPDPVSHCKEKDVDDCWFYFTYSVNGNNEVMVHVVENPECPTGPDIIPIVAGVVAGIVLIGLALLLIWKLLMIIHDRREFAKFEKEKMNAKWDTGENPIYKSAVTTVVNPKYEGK
Integrin beta-1 (Homo sapiens) + Integrin alpha-4 (Homo sapiens), sequence (P13612 whole entry, looked up): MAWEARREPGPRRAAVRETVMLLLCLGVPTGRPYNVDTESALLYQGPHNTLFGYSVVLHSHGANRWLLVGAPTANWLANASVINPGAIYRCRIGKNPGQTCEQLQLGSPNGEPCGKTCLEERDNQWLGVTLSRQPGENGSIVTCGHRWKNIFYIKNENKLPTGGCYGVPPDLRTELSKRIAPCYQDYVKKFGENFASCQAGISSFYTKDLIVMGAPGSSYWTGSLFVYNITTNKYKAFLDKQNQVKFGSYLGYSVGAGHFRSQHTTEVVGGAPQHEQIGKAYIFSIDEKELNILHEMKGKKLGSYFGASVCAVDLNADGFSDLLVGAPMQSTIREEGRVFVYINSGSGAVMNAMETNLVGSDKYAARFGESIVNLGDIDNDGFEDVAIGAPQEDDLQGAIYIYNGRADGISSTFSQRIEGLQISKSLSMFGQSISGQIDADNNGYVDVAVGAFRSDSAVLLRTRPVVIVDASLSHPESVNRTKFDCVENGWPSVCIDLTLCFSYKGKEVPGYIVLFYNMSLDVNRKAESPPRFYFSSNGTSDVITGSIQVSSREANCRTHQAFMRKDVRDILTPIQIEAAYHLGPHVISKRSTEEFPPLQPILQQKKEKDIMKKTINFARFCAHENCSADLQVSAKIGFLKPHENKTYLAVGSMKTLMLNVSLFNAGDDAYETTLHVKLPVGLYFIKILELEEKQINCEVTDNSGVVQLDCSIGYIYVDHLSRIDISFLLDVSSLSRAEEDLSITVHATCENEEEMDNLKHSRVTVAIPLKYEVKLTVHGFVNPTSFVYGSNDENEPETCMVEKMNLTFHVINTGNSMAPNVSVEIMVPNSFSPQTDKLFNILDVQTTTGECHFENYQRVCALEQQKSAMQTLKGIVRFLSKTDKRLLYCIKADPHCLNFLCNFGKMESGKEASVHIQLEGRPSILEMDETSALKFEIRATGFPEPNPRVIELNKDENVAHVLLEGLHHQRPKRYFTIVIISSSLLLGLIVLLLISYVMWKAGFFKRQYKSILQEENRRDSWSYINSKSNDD
Assay [3] in a line: superoxide lowering in aged yeast cells, pilot screen, validation compound set (AID 2706;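 active = superoxide response below 65% of plate, a cut near 3 SD across the whole screen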;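 note: yeast exposed to compound for one week at 30 degrees C before staining; 100% = mean of all compound wells on the same plate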). To be noted: S. cerevisiae aging, superoxide DHE fluorescence; at 10 µM, stronger effect = lower value.
The target in assay [4] is Beta-adrenergic receptor kinase 1 (Homo sapiens) (UniProt P25098). Kind of assay: GRK2 binders displacing RNA aptamer, biochemical, validation, human GRK2, bead flow cytometry (AID 488806). The settings on record: bead-bound GRK2, FAM-aptamer displacement, at 10 µM, stronger effect = higher value. In general terms: Flow cytometry measures light scatter and fluorescence of single cells or particles in a stream.
Beta-adrenergic receptor kinase 1 (Homo sapiens), sequence (P25098 whole entry, looked up): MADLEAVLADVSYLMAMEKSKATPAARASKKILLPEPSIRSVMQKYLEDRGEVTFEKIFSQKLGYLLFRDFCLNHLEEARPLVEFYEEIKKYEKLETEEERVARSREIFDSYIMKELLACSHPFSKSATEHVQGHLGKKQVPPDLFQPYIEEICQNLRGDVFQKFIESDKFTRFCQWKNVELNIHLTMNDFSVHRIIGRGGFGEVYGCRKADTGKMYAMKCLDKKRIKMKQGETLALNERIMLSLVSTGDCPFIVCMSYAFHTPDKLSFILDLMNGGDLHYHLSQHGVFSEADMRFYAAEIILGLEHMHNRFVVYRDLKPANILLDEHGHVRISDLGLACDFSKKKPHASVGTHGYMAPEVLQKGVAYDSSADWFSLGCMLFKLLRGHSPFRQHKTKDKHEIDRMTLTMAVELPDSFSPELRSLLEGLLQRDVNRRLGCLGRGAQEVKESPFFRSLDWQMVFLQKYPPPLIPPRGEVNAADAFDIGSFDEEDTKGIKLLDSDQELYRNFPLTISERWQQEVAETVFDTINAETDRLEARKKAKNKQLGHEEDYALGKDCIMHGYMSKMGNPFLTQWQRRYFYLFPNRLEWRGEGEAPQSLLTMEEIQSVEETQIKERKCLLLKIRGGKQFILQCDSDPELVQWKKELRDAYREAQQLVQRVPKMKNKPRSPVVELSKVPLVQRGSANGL

The target in assay [5] is Beta-2 adrenergic receptor (Homo sapiens) (UniProt P07550). Kind of assay: beta2AR agonists driving receptor internalization, pilot screen, cell-based, FAP fluorogen, flow cytometry, validation set (AID 504459;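 active = percent response above 42, roughly 3 SD of non-fluorescent test compounds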;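 note: agonist-driven loss of surface beta2AR via internalization measured by FAP dye flow cytometry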). The settings on record: Am2.2-beta2AR cells, FAP surface receptor flow cytometry; at 10 µM; stronger effect = higher value.
Beta-2 adrenergic receptor (Homo sapiens), sequence (P07550 whole entry, looked up): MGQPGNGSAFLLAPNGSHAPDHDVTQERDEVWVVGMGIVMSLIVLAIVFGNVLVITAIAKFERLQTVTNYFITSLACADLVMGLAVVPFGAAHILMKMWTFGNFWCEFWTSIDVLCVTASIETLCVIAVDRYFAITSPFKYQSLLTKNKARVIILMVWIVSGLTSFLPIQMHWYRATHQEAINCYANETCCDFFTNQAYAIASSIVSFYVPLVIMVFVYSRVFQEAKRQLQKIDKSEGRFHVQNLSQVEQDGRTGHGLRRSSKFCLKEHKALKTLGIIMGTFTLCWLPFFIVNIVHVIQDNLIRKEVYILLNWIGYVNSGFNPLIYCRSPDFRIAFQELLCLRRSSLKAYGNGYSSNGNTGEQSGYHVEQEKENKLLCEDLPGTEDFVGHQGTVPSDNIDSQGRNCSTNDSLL
For assay [6], the target named is AP-2 complex subunit beta (Homo sapiens) (UniProt P63010). Kind of assay: inhibitors of arrestin peptide binding to AP2, pilot screen, biochemical, validation set, GST-AP2 beads, flow cytometry (AID 504541;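 active = inhibition above 54%, about 3 SD of non-fluorescent compounds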;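 note: AP2 carries R879A mutation and is captured from E. coli lysate; bead-bound FITC arrestin peptide fluorescence measuring arrestin peptide binding to AP2; 0% = DMSO wells and 100% = excess unlabeled arrestin peptide control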). To be noted: FITC arrestin peptide, at 10 µM, stronger effect = higher value, AP2 beta2 appendage fragment, R879A mutant.
AP-2 complex subunit beta (Homo sapiens), sequence (P63010 whole entry, looked up, the tested form may be a part, one chain of several): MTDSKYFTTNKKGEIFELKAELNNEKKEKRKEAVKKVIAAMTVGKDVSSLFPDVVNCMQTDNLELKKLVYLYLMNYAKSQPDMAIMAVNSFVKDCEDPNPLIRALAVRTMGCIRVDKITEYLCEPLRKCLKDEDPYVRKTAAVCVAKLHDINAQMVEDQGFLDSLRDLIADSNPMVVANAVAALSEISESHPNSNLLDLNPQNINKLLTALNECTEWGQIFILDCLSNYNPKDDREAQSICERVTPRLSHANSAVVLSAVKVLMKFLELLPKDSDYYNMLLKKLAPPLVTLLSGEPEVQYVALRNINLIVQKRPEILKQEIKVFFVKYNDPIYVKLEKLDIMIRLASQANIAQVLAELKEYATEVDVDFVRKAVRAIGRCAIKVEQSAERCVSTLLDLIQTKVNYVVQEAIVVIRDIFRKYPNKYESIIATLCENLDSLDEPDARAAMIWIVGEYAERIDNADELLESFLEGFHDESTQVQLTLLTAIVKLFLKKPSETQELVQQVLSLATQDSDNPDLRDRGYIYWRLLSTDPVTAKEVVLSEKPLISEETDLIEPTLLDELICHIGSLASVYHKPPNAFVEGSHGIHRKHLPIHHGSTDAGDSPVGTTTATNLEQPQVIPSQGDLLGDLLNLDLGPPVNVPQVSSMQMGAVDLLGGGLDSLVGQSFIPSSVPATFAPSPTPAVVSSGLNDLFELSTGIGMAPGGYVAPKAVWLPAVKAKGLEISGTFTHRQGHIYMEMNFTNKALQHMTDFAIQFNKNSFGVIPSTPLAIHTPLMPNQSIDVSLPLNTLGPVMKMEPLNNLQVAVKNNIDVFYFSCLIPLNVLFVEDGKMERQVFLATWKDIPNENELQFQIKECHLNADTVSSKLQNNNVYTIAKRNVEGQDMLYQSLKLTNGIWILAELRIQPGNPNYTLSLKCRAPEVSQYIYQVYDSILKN
Assay [7] is described as follows: yeast V-ATPase proton transport modulators, S. cerevisiae, pHLuorin, HTS validation (AID 504600; in the data active = response above about 15%;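 note: plate controls were DMSO for no effect and reference compound for full effect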). To be noted: S. cerevisiae pHLuorin cytosolic pH, at 10 µM, stronger effect = higher value.
Assay [8] concerns anti-desmoglein-3 scFv antibody binding to human DSG3. Kind of assay: inhibitors of anti-DSG3 scFv binding to DSG3, pilot screen, biochemical, validation compound set, bead-based, flow cytometry (AID 588368;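 active = binding below the plate cutoff, the plate median minus 3 SD, with a reading above zero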;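 note: signal is the median channel fluorescence of bead-bound GFP antibody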). To be noted: Protein G beads, DSG3-Fc, scFv-GFP binding, at 10 µM, stronger effect = lower value.
A short description of assay [9]: inhibitors of fungal efflux pumps CDR1, CDR2, MDR1, pilot screen, validation compound set, multiplex, phenotypic (AID 588506;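 active = efflux inhibition above 0.42, the validation set average plus 4 SD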;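 note: Nile Red retained in cells so higher fluorescence means more efflux inhibition; 0 = negative control wells and 1 = enniatin B 25 µM full block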). To be noted: S. cerevisiae pump-expressing triplex, Nile Red efflux flow cytometry; at 10 µM; stronger effect = higher value; the pumps come from Candida albicans.
Assay [10] addresses ATP-binding cassette sub-family B member 6 (Homo sapiens) (UniProt Q9NP58). Put plainly: ABCB6 transporter inhibitors, pilot screen, K562-ABCB6 cells, flow cytometry, validation set (AID 588550;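 active = inhibition above the screen-wide mean plus 3 SD, about 51%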;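 note: 0% = DMSO wells and 100% = benzethonium chloride 70 µM positive control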). To be noted: K562-ABCB6 porphyrin accumulation, 1 h, at 10 µM, stronger effect = higher value.
Assay [11] in a line: promoters of myeloid differentiation in arrested cells, primary screen, cell-based, GFP/MAC1 double positive, flow cytometry, validation set (AID 588685;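 active = differentiation response of at least 50%, scaled between solvent and reference control, from cells with both markers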;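 note: compound exposure lasts four days before antibody staining and flow analysis; 0% = DMSO wells and 100% = 5 µM fulvestrant positive control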). To be noted: ER-HoxA9 marrow cells, stronger effect = higher value, normalized: vehicle 0, fulvestrant 100.

ATP-binding cassette sub-family B member 6 (Homo sapiens), sequence (Q9NP58 whole entry, looked up): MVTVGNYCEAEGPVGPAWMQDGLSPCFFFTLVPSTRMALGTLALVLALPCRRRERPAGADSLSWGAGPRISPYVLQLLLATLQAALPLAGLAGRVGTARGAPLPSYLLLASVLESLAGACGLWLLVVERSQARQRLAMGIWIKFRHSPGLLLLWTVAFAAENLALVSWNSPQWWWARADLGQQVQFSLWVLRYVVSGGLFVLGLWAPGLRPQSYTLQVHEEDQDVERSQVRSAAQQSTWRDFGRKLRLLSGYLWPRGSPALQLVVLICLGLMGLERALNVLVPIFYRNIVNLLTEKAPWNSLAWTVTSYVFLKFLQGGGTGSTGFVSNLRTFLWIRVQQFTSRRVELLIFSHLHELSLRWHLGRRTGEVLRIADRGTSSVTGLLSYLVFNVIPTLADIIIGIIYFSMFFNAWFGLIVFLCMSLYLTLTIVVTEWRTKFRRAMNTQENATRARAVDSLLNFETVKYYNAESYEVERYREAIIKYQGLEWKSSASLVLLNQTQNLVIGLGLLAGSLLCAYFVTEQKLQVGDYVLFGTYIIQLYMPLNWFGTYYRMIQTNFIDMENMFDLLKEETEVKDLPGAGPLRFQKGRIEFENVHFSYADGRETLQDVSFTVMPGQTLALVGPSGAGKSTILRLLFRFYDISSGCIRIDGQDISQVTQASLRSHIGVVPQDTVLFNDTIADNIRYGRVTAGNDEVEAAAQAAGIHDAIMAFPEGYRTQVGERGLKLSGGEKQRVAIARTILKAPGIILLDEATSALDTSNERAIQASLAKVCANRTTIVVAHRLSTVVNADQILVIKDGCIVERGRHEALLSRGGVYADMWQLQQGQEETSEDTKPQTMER

What is called inhibition is the change of the read-out against control, counted positive when it falls. Take `COc1ccc(CCNC(=O)c2c(O)c3c([nH]c2=O)CCCC3)cc1`: the double positive events in [1] turned out to be 62.2%. Further, the vesicle binding response in assay [1] is 180% (inactive). Moreover, the results for the inhibition in [2], in assay [6] and in assay [10] were 3.14% (inactive), -16.3% (inactive) and 1% (inactive), respectively. The superoxide response (% of plate) in assay [3] is 124% (inactive). In addition, the aptamer binding inhibition in assay [4] was -6% (inactive). The response in [5] was -28.9% (inactive); in assay [7], 9.51% (inactive). Besides, in assay [8], the binding (% of control) was 30.9% (active). The efflux inhibition (fraction of control) in assay [9] was 0 (inactive). In assay [11], the differentiation response was -0.06% (inactive).

As for `CC(=O)N1CC2(C)CN(C(C)=O)CC(C)(C1)C2`, in assay [1], the double positive events turned out to be 60.3%. Further, the vesicle binding response in assay [1] is 169% (inactive). For the same compound, the inhibition in assay [2] is 8.25% (inactive); in assay [6], -12.9% (inactive); in [10], -1% (inactive). Moreover, the superoxide response (% of plate) in assay [3] is 91.7% (inactive). Moreover, in assay [4], the aptamer binding inhibition is -2% (inactive). For the same compound, the response in [5] is -23.9% (inactive); in assay [7] it was 1.35% (inactive). For the same compound, the binding (% of control) in assay [8] was 100% (inactive). Further, the efflux inhibition (fraction of control) in [9] was 0 (inactive). Besides, the differentiation response in assay [11] was -4.99% (inactive).

Turning to `O=C1Nc2ccc3sc4ccccc4c3c2C1=O`, the double positive events in assay [1] came to 62%. The vesicle binding response in assay [1] was 162% (inactive). Further, the inhibition is 9.63% (inactive) in [2], -0.66% (inactive) in assay [6] and -15% (inactive) in assay [10]. In [3], the superoxide response (% of plate) was 111% (inactive). Further, the aptamer binding inhibition in [4] was 1% (inactive). Also, the response was 3.08% (inactive) in assay [5] and -7.6% (inactive) in assay [7]. For the same compound, the binding (% of control) in assay [8] is 102% (inactive). The efflux inhibition (fraction of control) in assay [9] is -0.19 (inactive). In assay [11], the differentiation response was -0.18% (inactive).

For the compound `CC(C)Cc1nc(NCCN2CCOCC2)c(C#N)c2c1COC(C)(C)C2`, the double positive events in assay [1] amounted to 61.1%. Besides, the vesicle binding response in assay [1] was 159% (inactive). For the same compound, the inhibition in assay [2] was 7.4% (inactive); in [6] it was -18.1% (inactive); in [10], -5% (inactive). Further, the superoxide response (% of plate) in [3] was 93.4% (inactive). For the same compound, the aptamer binding inhibition in assay [4] was -1% (inactive). The response in assay [5] is -20.4% (inactive); in assay [7], 3.4% (inactive). Moreover, the binding (% of control) in [8] was 104% (inactive). In addition, in assay [9], the efflux inhibition (fraction of control) is 0.08 (inactive). Also, the differentiation response in assay [11] was -15.8% (inactive).

In assay [1], `COc1ccc2cc[nH]c2c1` returned a double positive events of 67.5%. In assay [1], the vesicle binding response was 407% (inactive). In addition, the inhibition in [2] was -5.38% (inactive); in assay [6], -3.08% (inactive); in assay [10] it was 5% (inactive). In addition, the superoxide response (% of plate) in [3] was 104% (inactive). In [4], the aptamer binding inhibition is 2% (inactive). The response in assay [5] was -20.2% (inactive); in assay [7], 0.61% (inactive). In addition, the binding (% of control) in assay [8] was 103% (inactive). The efflux inhibition (fraction of control) in [9] was 0 (inactive). Also, the differentiation response in assay [11] was -10.9% (inactive).

In assay [1], `CCN(CC)C(=S)SSC(=S)N(CC)CC` gave a double positive events of 59.7%. In addition, the vesicle binding response in assay [1] was 164% (inactive). Moreover, the inhibition in assay [2] is 27.8% (inactive); in assay [6] it was 3.89% (inactive); in [10], 4% (inactive). The superoxide response (% of plate) in [3] was 109% (inactive). Moreover, the aptamer binding inhibition in assay [4] is 4% (inactive). The results for the response in assay [5] and in [7] were 14.2% (inactive) and -29.5% (inactive), respectively. In addition, the binding (% of control) in assay [8] was 100% (inactive). The efflux inhibition (fraction of control) in [9] is -0.13 (inactive). Also, in [11], the differentiation response is -0.06% (inactive).

In [1], `N=C1C(c2ccccc2)=C(O)CN1CCCO` returned a double positive events of 58.1%. Besides, the vesicle binding response in [1] is 157% (inactive). The inhibition in [2] is 2.3% (inactive); in [6], -7.8% (inactive); in [10] it was 12% (inactive). In addition, the superoxide response (% of plate) in [3] was 91.2% (inactive). The aptamer binding inhibition in [4] is 3% (inactive). Moreover, the figures for the response in assay [5] and in assay [7] were -12.9% (inactive) and -6.01% (inactive), respectively. In addition, the binding (% of control) in [8] was 93.8% (inactive). Further, in assay [9], the efflux inhibition (fraction of control) was -0.06 (inactive). In addition, the differentiation response in assay [11] is -31.2% (inactive).

In assay [1], `C[C@H](NC(=O)NCCc1ccccc1)C(=O)O` displayed a double positive events of 58.1%. In assay [1], the vesicle binding response is 252% (inactive). Moreover, the inhibition in [2] was 2.3% (inactive); in assay [6] it was -3.97% (inactive); in assay [10], 3% (inactive). Further, in assay [3], the superoxide response (% of plate) was 104% (inactive). For the same compound, the aptamer binding inhibition in assay [4] was 6% (inactive). Also, the values for the response in assay [5] and in [7] were 0.08% (inactive) and -4.57% (inactive), respectively. Moreover, the binding (% of control) in assay [8] was 99.1% (inactive). Also, the efflux inhibition (fraction of control) in [9] was -0.13 (inactive). For the same compound, the differentiation response in assay [11] is 4% (inactive).

Take `C=C(C)COc1ccc(-c2nc(N)ncc2-c2ccc(OC)cc2)c(O)c1`: the double positive events in assay [1] came to 55.6%. In addition, the vesicle binding response in assay [1] is 43.9% (inactive). Moreover, the inhibition in [2] is 20.3% (inactive); in assay [6], -4.84% (inactive); in assay [10], 4% (inactive). Besides, the superoxide response (% of plate) in [3] was 111% (inactive). The aptamer binding inhibition in [4] is 1% (inactive). The response is -10.8% (inactive) in assay [5] and 1.42% (inactive) in [7]. The binding (% of control) in [8] was 92% (inactive). In addition, the efflux inhibition (fraction of control) in [9] was -0.45 (inactive). In assay [11], the differentiation response was -9.53% (inactive).

Take `CCCN1C[C@H](CSC)C[C@@H]2c3cccc4[nH]cc(c34)C[C@H]21`: in [1], the double positive events amounted to 58.9%. The vesicle binding response in assay [1] is 167% (inactive). For the same compound, the figures for the inhibition in assay [2], in [6] and in assay [10] were -8.78% (inactive), 1.85% (inactive) and -37% (inactive), respectively. In addition, in assay [3], the superoxide response (% of plate) was 77.2% (inactive). Further, the aptamer binding inhibition in assay [4] was -1% (inactive). Also, the response in [5] was -19.4% (inactive); in [7], 78.5% (active). In addition, in assay [8], the binding (% of control) is 105% (inactive). For the same compound, the efflux inhibition (fraction of control) in [9] was 0 (inactive). For the same compound, the differentiation response in [11] was -10.9% (inactive).

Compound `O=c1[nH]cnc2c1ncn2[C@@H]1O[C@H](CO)[C@@H](O)[C@H]1O` gave a double positive events in [1] of 62%. For the same compound, the vesicle binding response in assay [1] was 140% (inactive). The inhibition is -15.6% (inactive) in assay [2], -10.3% (inactive) in assay [6] and 5% (inactive) in assay [10]. The superoxide response (% of plate) in assay [3] is 86.8% (inactive). Besides, the aptamer binding inhibition in assay [4] is 2% (inactive). The values for the response in [5] and in assay [7] were -18% (inactive) and -0.11% (inactive), respectively. Also, the binding (% of control) in assay [8] was 106% (inactive). Moreover, the efflux inhibition (fraction of control) in [9] is 0.12 (inactive). The differentiation response in [11] was -7.94% (inactive).

For `O=C(CCCC(=O)OCC1CCCO1)OCC1CCCO1` (stereo unspecified), the double positive events in assay [1] is 65.5%. The vesicle binding response in assay [1] was 131% (inactive). The inhibition in assay [2] is 4.52% (inactive); in assay [6], -6.03% (inactive); in [10] it was 15% (inactive). The superoxide response (% of plate) in [3] was 93.2% (inactive). In addition, in [4], the aptamer binding inhibition is -3% (inactive). The response in assay [5] is 2.91% (inactive); in assay [7] it was 2.81% (inactive). The binding (% of control) in [8] is 99.4% (inactive). Moreover, the efflux inhibition (fraction of control) in assay [9] is -0.02 (inactive). In [11], the differentiation response was 2.46% (inactive).

In turn, `CCCC(=O)O[C@]1(C(=O)CO)CC[C@H]2[C@@H]3CCC4=CC(=O)CC[C@]4(C)[C@H]3[C@@H](O)C[C@@]21C` showed a double positive events in assay [1] of 56.4%. The vesicle binding response in assay [1] is 901% (inactive). Also, the figures for the inhibition in assay [2], in assay [6] and in assay [10] were -8.75% (inactive), 14.7% (inactive) and 1% (inactive), respectively. For the same compound, in [3], the superoxide response (% of plate) was 105% (inactive). For the same compound, the aptamer binding inhibition in [4] was -3% (inactive). Also, the values for the response in assay [5] and in assay [7] were -0.28% (inactive) and -3.44% (inactive), respectively. For the same compound, the binding (% of control) in assay [8] was 99.7% (inactive). Further, the efflux inhibition (fraction of control) in [9] was -0.2 (inactive). Further, the differentiation response in assay [11] is -3.67% (inactive).
